Assay outcomes: PubChem BioAssay, National Center for Advancing Translational Sciences (NCATS)
Pf growth 96h: P. falciparum growth inhibition at 96 hour, primary screen for plastid delayed-death inhibitors. Potency, µM (highest dose often 28.7 µM), actives largely listed as inhibitors. hit rate 6.9% among 320,000. P. falciparum luciferase reporter growth, 96 h
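96 h incubation, 37 C, 5% CO2, of luciferase-reporter P. falciparum-infected RBCs (2% hematocrit, 0.05% parasitemia final) with test compounds; endpoint luminescence.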
Pf growth 48h: P. falciparum growth inhibition at 48 hours (one generation); AID 504832; hit rate 5.9% among 310,000; Potency, µM (highest dose often 28.7 µM), most hits filed as inhibitors; P. falciparum luciferase growth in erythrocytes, 48 h
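Luciferase-expressing parasites in RBCs, 2% Hct / 0.1% parasitemia final; RPMI 1640 + 0.5% Albumax; 37 C, 5% CO2, one generation; luminescence read-out, lower signal = inhibition.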
Shiga toxin inh: blocks Shiga toxin action in Vero cells. Vero cells, Shiga toxin protein synthesis inhibition reporter. inhibition, % at 38.7 µM. AID 2315. hit rate 9.2% among 290,000; in the data active means inhibition mostly above about 28%, no sharp cut-off; inactive means mostly below about 43%
LmPK inhibitor: LmPK (Leishmania mexicana) enzyme inhibition; Potency, µM (top dose mostly 57.5 µM), actives largely listed as inhibitors; purified LmPK, Kinase-Glo ATP luminescence, 1 h; hit rate 0.37% among 290,000; Q27686
Target sequence (Q27686 whole entry, looked up): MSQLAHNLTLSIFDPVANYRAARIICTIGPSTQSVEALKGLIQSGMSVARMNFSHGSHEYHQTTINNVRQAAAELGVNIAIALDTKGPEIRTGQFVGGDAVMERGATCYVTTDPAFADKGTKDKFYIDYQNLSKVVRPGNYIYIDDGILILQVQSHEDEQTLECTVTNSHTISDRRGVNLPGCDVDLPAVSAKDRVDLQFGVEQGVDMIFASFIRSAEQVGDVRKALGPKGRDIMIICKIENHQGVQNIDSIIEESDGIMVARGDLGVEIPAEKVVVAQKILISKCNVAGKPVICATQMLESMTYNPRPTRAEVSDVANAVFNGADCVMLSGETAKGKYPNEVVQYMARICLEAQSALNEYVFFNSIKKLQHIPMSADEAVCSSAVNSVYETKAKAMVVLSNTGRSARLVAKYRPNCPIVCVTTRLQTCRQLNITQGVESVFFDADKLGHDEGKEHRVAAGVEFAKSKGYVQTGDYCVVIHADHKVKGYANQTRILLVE
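Screened at intermediate enzyme activity to detect both inhibitors and activators: LmPK at 0.1 nM, with a 0.5 nM enzyme column as activation reference. PEP 0.5 mM, ADP 0.1 mM; ATP detected by luminescence after 1 h.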
CHX counter: counter-screen hit for Shiga toxin inhibitors, cycloheximide | cell reporter, cycloheximide protein synthesis inhibition counterscreen | max response, % | hit rate 12% among 300,000 | AID 2314; in the data active means max response mostly above about 13%, no sharp cut-off; inactive means mostly below about 14%; further: read at 38.3 µM for the half of the compounds with a filed dose
Of the large screens only hits and unclear results are named; the others gave an inactive call; ! = not confirmed by another sample. Shown are actives, neighbours in structure and some others; about 22% of the full set was active somewhere. Unless noted, the call rests on the fitted dose curve; in most records, active means well fitted inhibition curve with a large enough effect; inconclusive means small, poorly fitted or top-dose-only effect, or another doubt; inactive means no such curve, though single readings can be large or run the other way.

CC(=O)c1c(C)[nH]c(C(=O)Nc2nc(-c3ccc(-c4ccccc4)cc3)cs2)c1C	Pf growth 96h 7.38µM, Pf growth 48h 8.28µM, Shiga toxin inh 64.2
COc1cc(C(=O)OCC(=O)NC2CCCCC2)cc2c1OCCO2	none (no result: Shiga toxin inh, LmPK inhibitor, CHX counter)
Cc1ccccc1NC(=S)Nc1ccccn1	Pf growth 96h inconclusive, Pf growth 48h inconclusive, Shiga toxin inh 52, CHX counter 26
CCCNC(=O)c1ccccc1NC(=O)c1ccccc1N(C)S(=O)(=O)c1ccc(C)cc1	Pf growth 48h 8.3µM
Cn1c(SCC(=O)NNC(=O)c2ccccc2Br)nnc1C(F)(F)F	none (no result: Shiga toxin inh, LmPK inhibitor, CHX counter)
O=C(C1c2ccccc2Oc2ccccc21)N1CCN(c2ccc(Cl)cc2)CC1	Pf growth 96h 2.1µM (no result: Pf growth 48h)
Cn1c(SCC(=O)Nc2ccc3c(c2)OCCO3)nnc1-c1ccncc1	none
CC(=O)OC1CC2CCC1(C)C2(C)C (configuration not stated)	none (no result: LmPK inhibitor)
O=C(NCc1ccco1)Nc1ccc([N+](=O)[O-])cc1	CHX counter 26!
COC(=O)C1=C(c2cccc(C#N)c2)C[C@@H]2CC[C@H]1N2C(=O)NCCOc1ccccc1	Pf growth 48h inconclusive (no result: Shiga toxin inh, LmPK inhibitor, CHX counter)
CC1CCCC(C)N1C(=O)CSc1nnc(-c2cccs2)o1 (configuration not stated)	Shiga toxin inh 51, CHX counter 35
Cc1nn(CC(=O)NCc2ccccc2)c(=O)c2cccn12	none
O=C(c1ccccc1)c1cccc(C(=O)c2ccccc2)c1	none (no result: Shiga toxin inh, LmPK inhibitor, CHX counter)
CCS(=O)(=O)c1nc2ccccc2n1Cc1ccccn1	none
CC(C)(C)C(=O)Nc1ccccc1C(=O)Nc1ccccn1	none
Cc1cc(C)c2nc(NNC(=O)c3cc(=O)c4ccccc4o3)sc2c1	Pf growth 96h inconclusive, Pf growth 48h inconclusive, CHX counter 19
CCOC(=O)N1CCC(NC(=O)c2cc(C(=O)NCc3cccc(Cl)c3)ccc2CO)CC1	Pf growth 96h inconclusive (no result: Pf growth 48h)
CCc1ccc(-c2cc(C)no2)cc1S(=O)(=O)N1CCN(c2cccc(C)c2C)CC1	Pf growth 96h 12µM, Pf growth 48h 5.2µM
COC(=O)Cc1ccc(NC(=S)Nc2ccccn2)cc1	Shiga toxin inh 74, CHX counter 31
Cc1cc(C)nc(/N=C(\N)Nc2ccccc2-c2ccccc2)n1	Pf growth 48h inconclusive
COc1cccc(OCc2nnc(SCC(=O)NCc3ccco3)n2C)c1	none
COC(=O)C1=C(c2cccc(C#N)c2)C[C@@H]2CC[C@H]1N2C(=O)NCCOc1ccccc1Cl	Pf growth 96h inconclusive, Pf growth 48h 13µM (no result: Shiga toxin inh, LmPK inhibitor, CHX counter)
Cc1cc(Cl)cc(C)c1OCCOCCNCc1ccccc1	Pf growth 96h 15µM, Pf growth 48h inconclusive (no result: Shiga toxin inh)
Cc1cccc(C)c1N(CC(=O)NCc1ccccc1)C(=O)c1csnn1	Pf growth 96h inconclusive
Cn1ncc([N+](=O)[O-])c1C(=O)N/N=C/c1cccc([N+](=O)[O-])c1	none
Brc1ccc(-c2cnnc(N3CCCC3)n2)cc1	Pf growth 96h inconclusive, Pf growth 48h 3.3µM
CC(=O)NC(CC(=O)Nc1ccc(S(=O)(=O)NC2=NCCCCC2)cc1)c1ccccc1 (configuration not stated)	none (no result: Shiga toxin inh, LmPK inhibitor, CHX counter)
COC(=O)C1=C(c2ccc(F)cc2OCc2ccccc2)C[C@@H]2CC[C@H]1N2C(=O)NCc1ccccc1Br	Pf growth 96h 1.3µM, Pf growth 48h 4.1µM (no result: Shiga toxin inh, LmPK inhibitor, CHX counter)
O=C(c1ccc2c(c1)OCO2)C1CCCN(Cc2ccccn2)C1 (configuration not stated)	Pf growth 48h inconclusive
CC(C)(C)c1ccc(C(=O)Nc2ccc(O)c3c(=O)cc(-c4ccccc4Cl)oc23)cc1	Pf growth 96h inconclusive, Pf growth 48h inconclusive
O=C(Cc1n[nH]c(=O)[nH]c1=O)N/N=C/CCc1ccccc1	none
Cc1cc(NC(=O)C2CC(=O)N(c3cccc(Cl)c3)C2)no1 (configuration not stated)	none
O=C(O)CCC1(CCC(=O)O)c2ccccc2-c2ccccc21	Pf growth 96h 6.6µM
CCOc1ccc(N(CC(=O)Nc2cc(Cl)ccc2C)S(C)(=O)=O)cc1	Pf growth 96h inconclusive, Pf growth 48h inconclusive
O=C(NC1CCN(Cc2ccccc2)CC1)c1cc(S(=O)(=O)Nc2ccc(F)cc2)ccc1Cl	Pf growth 96h 9.3µM, Pf growth 48h 9.3µM (no result: Shiga toxin inh, LmPK inhibitor, CHX counter)
COC(=O)C1=C(c2ccc(F)cc2OCc2ccccc2)C[C@@H]2CC[C@H]1N2C(=O)NCc1ccccc1C(F)(F)F	Pf growth 96h inconclusive, Pf growth 48h 5.2µM (no result: Shiga toxin inh, LmPK inhibitor, CHX counter)
COc1cccc(OCc2nnc(SCC(=O)NCc3ccco3)n2CCc2ccccc2)c1	Pf growth 48h inconclusive
COc1ccccc1N1CCN(/N=C/c2cccc(OC)c2OC)CC1	Shiga toxin inh 61, CHX counter 15
Cc1ccc(/C=C2/NC(=O)[C@H](C)NC2=O)cc1	CHX counter 15 (no result: Pf growth 48h)
COC(=O)Cc1ccc(NC(=S)NCCO)cc1	none
COC(=O)c1ccccc1NC(=O)C1CC(=O)N(C2CCCCC2)C1 (configuration not stated)	none (no result: Pf growth 96h)
O=C(Cn1cc(C(F)(F)F)ccc1=O)Nc1ccccc1	Shiga toxin inh 44, CHX counter 12
CCOC(=O)c1nc(Nc2cc(C)cc(C)c2)c2ccccc2n1	Pf growth 96h inconclusive, Pf growth 48h inconclusive
COC(=O)C1=C(c2ccc(F)cc2F)C[C@@H]2CC[C@H]1N2C(=O)NCCCOC(C)C	Pf growth 96h inconclusive (no result: Shiga toxin inh, LmPK inhibitor, CHX counter)
COc1ccc(C(C)NC(=O)c2ccncc2)cc1 (configuration not stated)	Pf growth 96h inconclusive
COC(=O)C1=C(c2ccc(Cl)c(C(F)(F)F)c2)C[C@@H]2CC[C@H]1N2C(=O)NCCO	Pf growth 48h inconclusive (no result: Shiga toxin inh, LmPK inhibitor, CHX counter)
O=C(c1ccccc1)c1c2c(cc3sc4ccccc4[n+]13)-c1cccc3cccc-2c13	Pf growth 96h 0.47µM, Pf growth 48h 0.93µM, Shiga toxin inh 38, CHX counter 27
Cc1nn(CC(=O)N(C)Cc2ccccc2)c(=O)c2cccn12	Shiga toxin inh 46
Cc1ccc(C)c(S(=O)(=O)N2CCCC2CNC(=O)c2ccc([N+](=O)[O-])cc2)c1 (configuration not stated)	Pf growth 96h inconclusive, Pf growth 48h 10µM (no result: Shiga toxin inh, LmPK inhibitor, CHX counter)
COc1ccc2nc(Cl)c(/C=N/Nc3ccccn3)cc2c1	none
CSc1ccccc1NC(=O)Nc1cccc(F)c1	Shiga toxin inh 41, CHX counter 22
CCOc1ccccc1NCc1nnc(-c2ccccc2)o1	CHX counter 15
CCC(=O)NC(=S)Nc1ccc(NC(=O)c2ccccc2[N+](=O)[O-])cc1	none
CCCn1c(-c2cccc([N+](=O)[O-])c2)nc2c1c(=O)[nH]c(=O)n2Cc1ccccc1	Pf growth 96h 5.2µM, Pf growth 48h inconclusive
O=C(/C=C/c1cccs1)N1CCC2(CC1)Oc1ccc(Cl)cc1C(=O)C21CC(c2ccccc2)=NO1 (configuration not stated)	Pf growth 96h inconclusive, Pf growth 48h 13.1µM
Cc1cc([N+](=O)[O-])cc2c1NC(=O)C2(O)N1CCCC(C)C1 (configuration not stated)	LmPK inhibitor inconclusive
CCOc1ccc(C(=O)CCc2nc3ccccc3s2)cc1	Shiga toxin inh 62, CHX counter 22
CCc1ccccc1N(CC(=O)O)S(C)(=O)=O	Pf growth 96h 15µM
